# Measured values as given in PubChem BioAssay AID1508601 (ICCB-Longwood Screening Facility, Harvard Medical School, 2020).
# The whole screen tested about 5,700 compounds, of which about 85 (1%) were called active. This is one part of a sample in which actives are shown more often than they occur. Rule as the data show it: active = p53-positive nuclei above about 36% (passing the limit was not always enough); inactive = the rest.
# What was measured:
# [1] = nuclear p53 accumulation, HPV+ cells – imaging, p53-positive nuclei imaging, 24 h, 48 h (AID 1508601); settings: 24/48 h
# [2] = molecular target: Cellular tumor antigen p53 (Homo sapiens) (UniProt P04637); assay: as above; settings: 24/48 h, stronger effect = higher value
# [3] = measured here: cell number at 24 h, Library stock concentration: 10 mM
# [4] = measured here: cell number at 48 h, Library stock concentration: 10 mM
# [5] = Library stock concentration: 10 mM
# [6] = measured here: p53 positive nuclei at 24 h, Library stock concentration: 10 mM
# [7] = measured here: cell number at 24 h, concentration not given here
# [8] = measured here: cell number at 48 h, concentration not given here
# [9] = measured here: p53 positive nuclei at 24 h, concentration not given here
# [10] = measured here: cell number at 24 h, Library stock concentration: 3.33 mM
# [11] = measured here: cell number at 48 h, Library stock concentration: 3.33 mM
# [12] = Library stock concentration: 3.33 mM
# [13] = measured here: p53 positive nuclei at 24 h, Library stock concentration: 3.33 mM
# Sequence of Cellular tumor antigen p53 (Homo sapiens) (P04637 whole entry, looked up): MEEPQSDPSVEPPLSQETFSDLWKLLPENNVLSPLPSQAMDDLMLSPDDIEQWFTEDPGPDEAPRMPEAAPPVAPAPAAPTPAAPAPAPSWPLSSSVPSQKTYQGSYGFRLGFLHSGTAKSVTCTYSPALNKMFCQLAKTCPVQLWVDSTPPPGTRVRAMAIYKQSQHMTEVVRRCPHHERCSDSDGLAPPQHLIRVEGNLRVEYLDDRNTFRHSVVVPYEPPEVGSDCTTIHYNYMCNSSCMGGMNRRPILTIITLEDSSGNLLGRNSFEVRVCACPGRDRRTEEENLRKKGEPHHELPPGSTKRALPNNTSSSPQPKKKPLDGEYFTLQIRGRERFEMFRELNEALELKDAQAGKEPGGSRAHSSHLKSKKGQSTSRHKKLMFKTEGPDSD
smiles,measurement,setting,value
O=C(O)c1ccccc1SC1=NS(=O)(=O)c2ccccc21,"nuclei count, normalised","[1]; measured here: cell number at 24 h, Library stock concentration: 500 nM",117%
same,"nuclei count, normalised","[1]; measured here: cell number at 24 h, Library stock concentration: 1.5 uM",119%
same,"nuclei count, normalised","[1]; measured here: cell number at 24 h, Library stock concentration: 4.6 uM",119%
same,"nuclei count, normalised","[1]; measured here: cell number at 24 h, Library stock concentration: 13.7 uM",120%
same,"nuclei count, normalised","[1]; measured here: cell number at 24 h, Library stock concentration: 41 uM",125%
same,"nuclei count, normalised","[1]; measured here: cell number at 24 h, Library stock concentration: 123 uM",126%
same,"nuclei count, normalised","[1]; measured here: cell number at 24 h, Library stock concentration: 370 uM",125%
same,"nuclei count, normalised","[1]; measured here: cell number at 24 h, Library stock concentration: 1.111 mM",119%
same,"nuclei count, normalised","[1]; measured here: cell number at 24 h, Library stock concentration: 3.333 mM",120%
same,"nuclei count, normalised",[1]; [3],112%
same,"nuclei count, normalised","[1]; measured here: cell number at 48 h, Library stock concentration: 500 nM",123%
same,"nuclei count, normalised","[1]; measured here: cell number at 48 h, Library stock concentration: 1.5 uM",121%
same,"nuclei count, normalised","[1]; measured here: cell number at 48 h, Library stock concentration: 4.6 uM",126%
same,"nuclei count, normalised","[1]; measured here: cell number at 48 h, Library stock concentration: 13.7 uM",116%
same,"nuclei count, normalised","[1]; measured here: cell number at 48 h, Library stock concentration: 41 uM",127%
same,"nuclei count, normalised","[1]; measured here: cell number at 48 h, Library stock concentration: 123 uM",121%
same,"nuclei count, normalised","[1]; measured here: cell number at 48 h, Library stock concentration: 370 uM",120%
same,"nuclei count, normalised","[1]; measured here: cell number at 48 h, Library stock concentration: 1.111 mM",117%
same,"nuclei count, normalised","[1]; measured here: cell number at 48 h, Library stock concentration: 3.333 mM",122%
same,"nuclei count, normalised",[1]; [4],111%
same,"p53-positive nuclei, normalised",[2]; Library stock concentration: 500 nM,-0.176% (inactive)
same,"p53-positive nuclei, normalised",[2]; Library stock concentration: 1.5 uM,0.0563% (inactive)
same,"p53-positive nuclei, normalised",[2]; Library stock concentration: 4.6 uM,-0.0688% (inactive)
same,"p53-positive nuclei, normalised",[2]; Library stock concentration: 13.7 uM,0.0271% (inactive)
same,"p53-positive nuclei, normalised",[2]; Library stock concentration: 41 uM,-0.248% (inactive)
same,"p53-positive nuclei, normalised",[2]; Library stock concentration: 123 uM,-0.212% (inactive)
same,"p53-positive nuclei, normalised",[2]; Library stock concentration: 370 uM,0.0436% (inactive)
same,"p53-positive nuclei, normalised",[2]; Library stock concentration: 1.111 mM,0.133% (inactive)
same,"p53-positive nuclei, normalised",[2]; Library stock concentration: 3.333 mM,-0.102% (inactive)
same,"p53-positive nuclei, normalised",[2]; [5],0.0746% (inactive)
same,"p53-positive nuclei, normalised","[2]; measured here: p53 positive nuclei at 24 h, Library stock concentration: 500 nM",-0.148%
same,"p53-positive nuclei, normalised","[2]; measured here: p53 positive nuclei at 24 h, Library stock concentration: 1.5 uM",-0.0949%
same,"p53-positive nuclei, normalised","[2]; measured here: p53 positive nuclei at 24 h, Library stock concentration: 4.6 uM",-0.0339%
same,"p53-positive nuclei, normalised","[2]; measured here: p53 positive nuclei at 24 h, Library stock concentration: 13.7 uM",-0.0316%
same,"p53-positive nuclei, normalised","[2]; measured here: p53 positive nuclei at 24 h, Library stock concentration: 41 uM",-0.148%
same,"p53-positive nuclei, normalised","[2]; measured here: p53 positive nuclei at 24 h, Library stock concentration: 123 uM",-0.148%
same,"p53-positive nuclei, normalised","[2]; measured here: p53 positive nuclei at 24 h, Library stock concentration: 370 uM",-0.0409%
same,"p53-positive nuclei, normalised","[2]; measured here: p53 positive nuclei at 24 h, Library stock concentration: 1.111 mM",-0.0917%
same,"p53-positive nuclei, normalised","[2]; measured here: p53 positive nuclei at 24 h, Library stock concentration: 3.333 mM",-0.0904%
same,"p53-positive nuclei, normalised",[2]; [6],-0.0218%
O=C(CCn1cnnn1)N1CCc2[nH]nc(-c3ccc4c(c3)OCO4)c2C1,"nuclei count, normalised",[1]; [7],107%
same,"nuclei count, normalised",[1]; [8],111%
same,"p53-positive nuclei, normalised",[2]; concentration not given here,0.266% (inactive)
same,"p53-positive nuclei, normalised",[2]; [9],0.111%
Cc1ccc([N+](=O)[O-])cc1S(=O)(=O)N(C)N=Cc1cnc2ccc(Br)cn12,"nuclei count, normalised",[1]; [10],17.7%
same,"nuclei count, normalised",[1]; [11],14.7%
same,"p53-positive nuclei, normalised",[2]; [12],14.4% (inactive)
same,"p53-positive nuclei, normalised",[2]; [13],4.1%
CCc1c2c(nc3ccc(OC(=O)N4CCC(N5CCCCC5)CC4)cc13)-c1cc3c(c(=O)n1C2)COC(=O)[C@@]3(O)CC,"nuclei count, normalised",[1]; [10],44.3%
same,"nuclei count, normalised",[1]; [11],30.6%
same,"p53-positive nuclei, normalised",[2]; [12],-0.157% (inactive)
same,"p53-positive nuclei, normalised",[2]; [13],-0.474%
CN(C)CCCn1cc(C2=C(c3c[nH]c4ccccc34)C(=O)NC2=O)c2ccccc21,"nuclei count, normalised",[1]; [10],108%
same,"nuclei count, normalised",[1]; [11],105%
same,"p53-positive nuclei, normalised",[2]; [12],0.0456% (inactive)
same,"p53-positive nuclei, normalised",[2]; [13],-0.293%
Cn1cc(C2=C(c3cn(CCCN)c4ccccc34)C(=O)NC2=O)c2ccccc21,"nuclei count, normalised",[1]; [7],114%
same,"nuclei count, normalised",[1]; [8],106%
same,"p53-positive nuclei, normalised",[2]; concentration not given here,0.117% (inactive)
same,"p53-positive nuclei, normalised",[2]; [9],0.12%
Cn1cc(C2=C(c3cn(CCCSC(=N)N)c4ccccc34)C(=O)NC2=O)c2ccccc21,"nuclei count, normalised","[1]; measured here: cell number at 24 h, Library stock concentration: 80 uM",108%
same,"nuclei count, normalised","[1]; measured here: cell number at 24 h, Library stock concentration: 400 uM",104%
same,"nuclei count, normalised","[1]; measured here: cell number at 24 h, Library stock concentration: 2 mM",97.9%
same,"nuclei count, normalised",[1]; [10],68.3%
same,"nuclei count, normalised",[1]; [3],38.8%
same,"nuclei count, normalised",[1]; [7],102%
same,"nuclei count, normalised","[1]; measured here: cell number at 48 h, Library stock concentration: 80 uM",114%
same,"nuclei count, normalised","[1]; measured here: cell number at 48 h, Library stock concentration: 400 uM",111%
same,"nuclei count, normalised","[1]; measured here: cell number at 48 h, Library stock concentration: 2 mM",98.9%
same,"nuclei count, normalised",[1]; [11],63.6%
same,"nuclei count, normalised",[1]; [4],29%
same,"nuclei count, normalised",[1]; [8],104%
same,"p53-positive nuclei, normalised",[2]; Library stock concentration: 80 uM,0.143% (inactive)
same,"p53-positive nuclei, normalised",[2]; Library stock concentration: 400 uM,-0.08% (inactive)
same,"p53-positive nuclei, normalised",[2]; Library stock concentration: 2 mM,3.66% (inactive)
same,"p53-positive nuclei, normalised",[2]; [12],23.8% (inactive)
same,"p53-positive nuclei, normalised",[2]; [5],70.5% (active)
same,"p53-positive nuclei, normalised",[2]; concentration not given here,0.319% (inactive)
same,"p53-positive nuclei, normalised","[2]; measured here: p53 positive nuclei at 24 h, Library stock concentration: 80 uM",-0.111%
same,"p53-positive nuclei, normalised","[2]; measured here: p53 positive nuclei at 24 h, Library stock concentration: 400 uM",-0.0611%
same,"p53-positive nuclei, normalised","[2]; measured here: p53 positive nuclei at 24 h, Library stock concentration: 2 mM",3.9%
same,"p53-positive nuclei, normalised",[2]; [13],33.8%
same,"p53-positive nuclei, normalised",[2]; [6],47.3%
same,"p53-positive nuclei, normalised",[2]; [9],0.487%
Cc1nsc(NC(=O)NCCC2CCCCCC2)n1,"nuclei count, normalised",[1]; [7],106%
same,"nuclei count, normalised",[1]; [8],112%
same,"p53-positive nuclei, normalised",[2]; concentration not given here,-0.14% (inactive)
same,"p53-positive nuclei, normalised",[2]; [9],-0.0933%
CC1(C)OC2C[C@H]3[C@@H]4CCC5=CC(=O)CC[C@]5(C)[C@]4(F)C(O)C[C@]3(C)[C@@]2(C(=O)CCl)O1 (stereo partly specified),"nuclei count, normalised",[1]; [10],80.9%
same,"nuclei count, normalised",[1]; [11],80.1%
same,"p53-positive nuclei, normalised",[2]; [12],-0.151% (inactive)
same,"p53-positive nuclei, normalised",[2]; [13],-0.267%
O=C1O[C@H](C(O)CO)C(O)C1O (stereo partly specified),"nuclei count, normalised",[1]; [10],110%
same,"nuclei count, normalised",[1]; [11],103%
same,"p53-positive nuclei, normalised",[2]; [12],-0.204% (inactive)
same,"p53-positive nuclei, normalised",[2]; [13],-0.283%
